Assay outcomes (PubChem BioAssay)
Many of the other results were omitted from the sample, so hits are more common in it than they were.
DUX4 inh: blocks DUX4-driven transcriptional activation. 293T-iDUX4 ZSCAN4-Gaussia luciferase reporter, 24 h; active compounds read low. activity change, negative = inhibition, % (test concentration not listed). 37,000 tested, 0.8% active;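 active means mean inhibition of at least 10% in the main channel, exceeding the control channel by a set limit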;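 further: 0% = median of neutral control wells and -100% = median of positive control wells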
An asterisk follows results filed as active; ! = not active in a repeat.

SMILES	DUX4 inh
CCS(=O)(=O)N1CCC2(CC1)CN(C(=O)c1ccc(F)cc1)[C@@H](CO)c1c2c2ccc(OC)cc2n1C	8.7
O=C(Nc1ccc(F)cc1)N1CCCCN2[C@H](C1)[C@H](c1ccc(-c3cccc(F)c3)cc1)[C@@H]2CO	9.0
CCS(=O)(=O)N1CC(=O)N2[C@@H](CO)[C@H](c3ccc(-c4ccccc4C)cc3)[C@@H]2C1	6.5
CN1C(=O)c2cc(NC(=O)Cc3ccccc3)ccc2OC[C@H]2O[C@H](CC(=O)NC3CCC3)CC[C@H]21	2.6
CC(=O)N1CCCCN2[C@H](C1)[C@H](c1ccc(C#Cc3ccccc3F)cc1)[C@@H]2CO	-7.0
N#Cc1ccc(-c2ccc([C@H]3[C@@H](CO)N4CCCCN(C(=O)Nc5ccc(F)cc5)C[C@H]34)cc2)cc1	-39.2*
CCCNC(=O)N1CC2(CN(C)C2)c2c([nH]c3cc(OC)ccc23)[C@H]1CO	8.6
C[C@@H]1CN([C@H](C)CO)C(=O)c2c(c3ccccc3n2C)-c2ccccc2CO[C@H]1CN(C)S(C)(=O)=O	7.6
O=C1CNC[C@@H]2[C@H](c3ccc(C#CC4CCCCC4)cc3)[C@@H](CO)N12	1.5
Cc1ccccc1S(=O)(=O)N(C)C[C@H]1OCc2ccccc2-c2c(n(C)c3ccccc23)C(=O)N([C@H](C)CO)C[C@@H]1C	-35.3*
CC(C)CC#Cc1ccc2c(c1)O[C@H](CN(C)Cc1cncnc1)[C@@H](C)CN([C@@H](C)CO)S2(=O)=O	-2.4
Cc1ccccc1-c1ccc(C2[C@@H]3CN(Cc4cccnc4)C[C@H]2N3)cc1 (stereo not given in full)	-24.3*
Cc1cccc(-c2ccc([C@H]3[C@@H](CO)N4CCCCN(Cc5ccncc5)C[C@H]34)cc2)c1	-6.7
COc1ccccc1-c1ccc(C2[C@@H]3CN(C(=O)c4ccncc4)C[C@H]2N3)cc1 (stereo not given in full)	8.5
O=C(c1ccc(F)cc1)N1C[C@@H]2N[C@H](C1)C2c1ccc(-c2cccnc2)cc1 (stereo not given in full)	-7.8
COc1cccc(-c2ccc(C3[C@@H]4CN(S(=O)(=O)c5ccccc5F)C[C@H]3N4)cc2)c1 (stereo not given in full)	-6.9
Fc1ccccc1-c1ccc(C2[C@@H]3CN(Cc4ccccn4)C[C@H]2N3)cc1 (stereo not given in full)	-22.2*!
COc1cccc(CN2[C@H](CO)[C@@H](c3ccccc3)C23CN(C(=O)C2CCC2)C3)c1	2.5
Cc1ccccc1S(=O)(=O)N1CCCCN2[C@@H](CO)[C@H](c3ccc(-c4cccc(F)c4)cc3)[C@@H]2C1	-46.9*
CN(C)CC(=O)Nc1ccc2c(c1)C(=O)N(C)[C@H]1CC[C@H](CC(=O)Nc3ccc(F)cc3)O[C@@H]1CO2	3.4
C[C@H](CO)N1C[C@H](C)[C@H](CN(C)Cc2ccccc2C(F)(F)F)OCc2ccccc2-c2c(n(C)c3ccccc23)C1=O	-59.4*
CN1CCCCN2[C@H](C1)[C@@H](c1ccc(C#Cc3ccccc3F)cc1)[C@@H]2CO	-10.0
C[C@@H]1CN([C@H](C)CO)C(=O)c2c(c3ccccc3n2C)-c2ccccc2CO[C@H]1CN(C)Cc1ccc(C(=O)O)cc1	5.6
COc1cc(CN2C[C@@H]3N[C@H](C2)C3c2ccc(-c3cncnc3)cc2)cc(OC)c1 (stereo not given in full)	2.3
COc1ccc2c3c(n(C)c2c1)[C@H](CO)N(C(=O)CC1CC1)CC31CN(C(=O)C2CC2)C1	4.5
SMILES	DUX4 inh
CN(C)CC(=O)Nc1ccc2c(c1)[C@H]1C[C@@H](CC(=O)NCc3ccc4c(c3)OCO4)O[C@H](CO)[C@H]1O2	8.8
COc1ccc(NC(=O)N[C@H]2CC[C@@H](CCNC(=O)c3ccccc3F)O[C@@H]2CO)cc1	0.6
Cc1ccccc1-c1ccc([C@H]2[C@H]3CN(S(C)(=O)=O)CCCCN3[C@H]2CO)cc1	-6.5
O=C(Cc1ccccc1)N1CC[C@@H]2[C@H]1c1cc(-c3ccc(F)cc3)ccc1N[C@@H]2CO	-23.5*
O=S(=O)(c1ccccc1F)N1CCCCN2[C@H](C1)[C@@H](c1ccc(-c3cncnc3)cc1)[C@@H]2CO	30.4
C/C=C/c1ccc(C2[C@@H]3CN(S(=O)(=O)c4ccc(F)cc4)C[C@H]2N3)cc1 (stereo not given in full)	1.6
COc1ccccc1CN1[C@@H]2CNC[C@H]1C2c1ccc(-c2ccncc2)cc1 (stereo not given in full)	13.8
CS(=O)(=O)N1CCCCN2[C@H](CO)[C@@H](c3ccc(-c4cccc(C#N)c4)cc3)[C@H]2C1	2.5
COc1cccc(S(=O)(=O)N2[C@@H]3CNC[C@H]2C3c2ccc(-c3ccccc3C)cc2)c1 (stereo not given in full)	16.4
CC(=O)N1CC2(C1)[C@H](c1ccc(-c3ccc(C#N)cc3)cc1)[C@@H](CO)N2C(=O)C1CC1	-3.6
COc1ccc(C#Cc2ccc3c(c2)[C@@H]2[C@@H](CCN2S(=O)(=O)c2cccc(OC)c2)[C@@H](CO)N3)cc1	5.2
O=C(CN1CCOCC1)N1CCCCN2[C@@H](CO)[C@@H](c3ccc(C#Cc4ccccc4F)cc3)[C@@H]2C1	-9.2
CCOC(=O)N(C)C[C@H]1OCc2ccccc2-c2ccccc2C(=O)N([C@@H](C)CO)C[C@@H]1C	7.4
COc1cccc(NC(=O)Nc2ccc3c(c2)C(=O)N(C)[C@H]2CC[C@@H](CC(=O)O)O[C@H]2CO3)c1	0.3
COc1ccccc1-c1ccc(C2[C@@H]3CN(C(=O)c4cccnc4)C[C@H]2N3)cc1 (stereo not given in full)	9.6
CCS(=O)(=O)N1CC2(CN(Cc3ccc4c(c3)OCO4)[C@@H](CO)c3[nH]c4cc(OC)ccc4c32)C1	-8.3
C[C@@H]1CN([C@H](C)CO)C(=O)c2c(c3ccccc3n2C)-c2ccccc2CO[C@H]1CN(C)Cc1cccc2c1OCCCO2	-31.8*
COc1ccc(C#Cc2ccc([C@H]3[C@@H](CO)N4CCCCN(C)C[C@@H]34)cc2)cc1	-0.8
COCC(=O)N1CC[C@@H]2[C@H](CO)Nc3ccc(-c4ccc(C(=O)N(C)C)cc4)cc3[C@@H]21	-1.0
CN(C)C(=O)c1ccc(-c2ccc(C3[C@@H]4CN(Cc5cccnc5)C[C@H]3N4)cc2)cc1 (stereo not given in full)	3.8
C[C@H]1CN([C@@H](C)CO)C(=O)c2c(c3ccccc3n2C)-c2ccccc2CO[C@@H]1CN(C)C(=O)c1ccc(F)cc1	-32.2*
CCOC(=O)N(C)C[C@H]1OCc2ccccc2-c2ccccc2C(=O)N([C@H](C)CO)C[C@H]1C	26.5
O=C(Nc1cccc(F)c1)N1CC(=O)N2[C@H](CO)[C@@H](c3ccc(C#CCC4CCCC4)cc3)[C@@H]2C1	-1.8
C[C@@H]1CN([C@@H](C)CO)C(=O)c2cc(N(C)C)ccc2O[C@H]1CN(C)CC1CCCCC1	-2.1
COc1ccc(NC(=O)N2C[C@@H]3N[C@H](C2)C3c2ccc(-c3ccncc3)cc2)cc1 (stereo not given in full)	7.6
